SMN2 splice enh: increases expression of the SMN2 splice variant; HEK293 SMN2-luciferase splicing reporter, luminescence, 30-36 h; Potency, µM (highest dose often 46.1 µM), hits mostly activators; actives 2.8% (n = 210,000); AID 1458; also: nearly all actives have a fitted effect of over 55% in size
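qHTS luciferase splicing reporter: luminescence rises when SMN2 exon 7 is included in transfected HEK293 cells. Compound exposure lasted 30-36 h at 37C, with 4.5 mM final sodium butyrate as control, followed by a ONE-Glo read.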
FLuc modulator: counter-screen for miR-21 project: firefly luciferase inhibitors or activators. P08659. purified FLuc, Km substrates, luminescence inhibition. Potency, µM (doses to about 57.5 µM), usual class: inhibitors. actives 6.9% (n = 360,000); also: nearly all actives have a fitted effect of over 55% in size
Target sequence (P08659 whole entry, looked up): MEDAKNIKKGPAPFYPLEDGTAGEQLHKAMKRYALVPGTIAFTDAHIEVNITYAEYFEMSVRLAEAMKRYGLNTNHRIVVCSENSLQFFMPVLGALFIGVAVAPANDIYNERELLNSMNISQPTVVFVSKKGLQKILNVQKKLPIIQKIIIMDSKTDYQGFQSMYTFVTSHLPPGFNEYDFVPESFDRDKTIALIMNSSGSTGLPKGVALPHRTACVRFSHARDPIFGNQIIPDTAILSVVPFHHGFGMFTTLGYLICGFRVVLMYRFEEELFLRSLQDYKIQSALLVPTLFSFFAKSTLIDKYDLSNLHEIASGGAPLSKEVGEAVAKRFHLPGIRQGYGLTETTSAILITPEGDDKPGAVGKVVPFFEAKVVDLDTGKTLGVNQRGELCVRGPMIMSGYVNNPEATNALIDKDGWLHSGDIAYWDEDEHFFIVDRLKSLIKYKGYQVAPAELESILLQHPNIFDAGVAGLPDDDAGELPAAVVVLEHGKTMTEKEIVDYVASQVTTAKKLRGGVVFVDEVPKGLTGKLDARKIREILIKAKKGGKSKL
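Purified P. pyralis luciferase (10nM final) with 10uM D-luciferin and 10uM ATP (Km levels) in 50mM Tris acetate pH 7.5, 10mM Mg acetate, 0.01% Tween-20, 0.05% BSA; qHTS 6-point titration, ~60 µM downward; luminescence read.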
Rab9 promoter act: Rab9 promoter activation; Huh7 Rab9 promoter-luciferase reporter, luminescence, 24 h; Potency, µM (top dose mostly 9.22 µM), usual class: activators; actives 2.8% (n = 320,000); AID 485297; also: nearly all actives have a fitted effect of over 60% in size
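Steps: seed 1500 Huh7 Rab9-luc cells per well, rest 2 h at 37 °C; add compound in DMSO; incubate 24 h; add luciferase reagent, 10 min ambient; read luminescence.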
ELG1 genotox: inducers of genotoxicity in HEK293T ELG1-luciferase cells | HEK293T ELG1-luciferase reporter, luminescence, 16 h | Potency, µM (titrated, usually from 46 µM), hits mostly activators | actives 1.3% (n = 330,000) | AID 504466; also: nearly all actives have a fitted effect of over 60% in size
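Reporter readout depends on ELG1 protein level, which increases with genetic stress. After 16 hr compound exposure at 37 °C, luciferase activity was quantified using ONE-Glo.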
NPC1 promoter act: activates the NPC1 promoter. AID 485313. actives 2.4% (n = 320,000). Huh7 NPC1 promoter luciferase reporter, 24 h. Potency, µM (series often up to 9.22 µM), actives largely listed as activators; also: nearly all actives have a fitted effect of over 60% in size
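Huh7 reporter cells (NPC1 promoter driving luciferase) are dosed with compound for 24 h at 37 °C, 5% CO2; luciferase detection reagent is then added and luminescence measured after 10 min at ambient temperature.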
Hits are given with their value; i = inactive; ? = inconclusive; nt = no result given; [ ] = remark or other dose. Shown are actives, neighbours in structure and some others; about 7.5% of the full set was active somewhere. Calls follow the shape of the dose curve; as a rule, active = well fitted curve in the direction sought with a large enough effect; inconclusive = small, poorly fitted or top-dose-only effect, or another doubt; inactive = no such curve, though single readings can be large; an effect the other way counts as inactive or inconclusive.

SMILES	SMN2 splice enh	FLuc modulator	Rab9 promoter act	ELG1 genotox	NPC1 promoter act
O=C(COc1ccccc1F)Nc1ccc(-c2nc3ccccc3s2)cc1	nt	nt	0.63µM	nt	0.89µM
CCOc1cc(/C=C2/N=C(c3ccc4c(c3)OCO4)OC2=O)ccc1OC(C)=O	nt	i	i	i	i
N/C(=N\OC(=O)c1cccc(F)c1)c1ccccn1	nt	1.07µM	1.58µM	?	3.55µM
CC(/C=C/c1ccc(N(C)C)cc1)=N\N=C(/N)SC1CC(=O)N(c2ccc(C(=O)O)cc2)C1=O (configuration not stated)	?	1.1µM	?	?	i
CC(=O)Nc1cccc(N=NN2CCOCC2)c1	nt	i	i	i	i
Nc1nnc(CC(=O)N/N=C/c2ccc(-c3ccc(F)cc3)o2)s1	nt	?	i	i	i
COc1ccc(NC(=O)CCSc2nc(-c3ccco3)cc(C(F)(F)F)n2)cc1	i	i	nt	nt	nt
CCOc1ccc(-c2cc(CCCC(=O)Nc3cccc(OC)c3)no2)cc1	i	6.7µM	i	i	i
O=C(Nc1ccc(N2CCCC2)c(Cl)c1)c1ccco1	6.3µM	4.8µM	0.5µM	?	1.4µM
COc1ccc(C)cc1NC(=O)c1ccc(OCc2c(C)noc2C)cc1	nt	nt	nt	i	nt
O=c1c2c3c(sc2nc(NCCO)n1Cc1ccco1)CCCCC3	i	15µM	i	i	i
CCN(CC)S(=O)(=O)c1cccc(C(=O)Nc2ccccc2C(=O)Nc2ccc(OC)cc2)c1	nt	8.5µM	nt	nt	nt
CN(C)c1ccc(C#Cc2ccc3cc(CCO)oc(=O)c3c2)cc1	nt	1.35µM	?	i	3.98µM
CCCc1nc(SCC(=O)c2ccccc2)c2c(=O)n(C)c(=O)n(C)c2n1	i	i	i	i	i
CCN1CCN(c2nc3c(C)cccn3c(=O)c2/C=C(\C#N)C(=O)NC)CC1	nt	i	i[1.84 µM]	i	i
COC(=O)c1cc2c(s1)CS(=O)C2 (configuration not stated)	?	13µM	4µM	?	2.5µM
Cc1ccc(NC(=O)/C(CN(C)C)=N\O)cc1	?	?	?	i	?
CCCCNC(=O)/C=C1\Sc2ccccc2NC1=O	i[1.84 µM]	?	i	i	i
C=CCNCCCCOc1ccc(OCc2ccccc2)cc1	i	17µM	?	13µM	?
O=C(CSc1ccccc1C(=O)O)c1ccc(Cl)cc1	nt	10.7µM	3.98µM	?	3.98µM
Oc1ccc(/C=N/Nc2ncnc3c2ncn3Cc2ccccc2)cc1O	i	9.5µM	i	?	i
COC(=O)CC(=O)CSc1nc2c(cc1C#N)CCCCC2	?	5.36µM	?	?	i
CN(C)/C=C1\N=C(c2ccccc2)OC1=O	i	i	i	i	i
C/C(=N/NC(=O)c1ccc2c(c1)OCO2)c1ccc(NC(=O)c2ccc(F)cc2)cc1	nt	i	i	15µM	i
COc1ccccc1CNC(=O)C(=O)NCC(c1ccco1)S(=O)(=O)c1cccs1 (configuration not stated)	nt	i	nt	nt	nt
SMILES	SMN2 splice enh	FLuc modulator	Rab9 promoter act	ELG1 genotox	NPC1 promoter act
O=C(c1ccccc1)c1cnc(Nc2ccc(Cl)c(Cl)c2)s1	i	i	i	i	i
C=CC(C)(C)c1[nH]cnc1/C=C1\NC(=O)C(C(C)C)NC1=O (configuration not stated)	nt	i	i	i	i
O=C(N/N=C/c1ccccn1)c1cccc([N+](=O)[O-])c1	i	i	i	?	i
CC(=O)Nc1sc(NC(=O)c2ccc(C)cc2)nc1-c1cccs1	11µM	i	i	i	i
CC(=O)Oc1ccc2c(=O)c(-c3ccccc3)c(C)oc2c1	i	?	i	i	i
CCc1ccc(OCC(=O)N/N=C2\CC(=O)c3ccccc32)cc1	i	12µM	i	i	i
O=C1Nc2ccccc2S/C1=C\C(=O)N1CCCC1	12.6µM	12µM	3.55µM	i	i
COC(=O)c1sccc1NC(=O)Nc1cccc(F)c1	i	12µM	i	i	i
COc1cccc(-c2noc(CCCC(=O)NCc3ccco3)n2)c1	i	i	nt	nt	nt
CNc1nc(-c2ccc3c(c2)CCN3C(=O)c2ccccc2F)cs1	13µM	1.5µM	0.56µM	?	1.6µM
COc1cc(C(=O)Oc2cccc(C=O)c2)cc(OC)c1OC	i	i	i	i	i
O=C(CN1CCCCCC1)Nc1ccccc1F	i	i	i	i	i
COC(=O)c1cccc(N(CC(=O)NC2CCCC2)C(=O)CNC(=O)c2cccs2)c1	nt	i	i	i	?
Cc1cc(NC(=O)CCN2C(=O)C3C4C=CC(C4)C3C2=O)ccc1Br (configuration not stated)	i	i	i	i	i
N#Cc1ccccc1NC(=O)Nc1ccc(Cl)cc1	i	?	i	i	i
Cc1ccc(OCC(=O)N(C)CC(=O)Nc2ccc(N3CCOCC3)cc2)cc1	nt	i	i	i	i
CCc1nnc(NC(=O)/C=C/c2cccs2)s1	?	i	3.5µM	23µM	?
Cc1ccc(C2=N/C(=C\N3CCCCC3)C(=O)O2)cc1	?	5.4µM	1.1µM	4.1µM	2.2µM
O=C(CN1CCN(c2ccccn2)CC1)N1c2ccccc2CCc2ccccc21	i	i	i	i	i
COC(=O)C1=C(C)N(Cc2ccccc2)C(=O)N[C@@H]1c1ccccc1	i	nt	nt	nt	nt
COc1cc(/C=N/NC(=O)c2cccc([N+](=O)[O-])c2)ccc1OCc1ccc(C)cc1	?	21µM	i	?	i
Cc1c(NC(=O)c2cn3ccccc3n2)cccc1-n1cnnn1	nt	?	i	i	i
O=C(Oc1ccc2c(c1)OCO2)c1cccs1	?	10.7µM	i	i	i
CCNC(=S)N(Cc1cc2cccc(C)c2[nH]c1=O)C1CCCC1	i	i	i	i	i
Clc1ccc(/C=C/c2ncc[nH]2)c(Cl)c1	nt	2.39µM	2.82µM	?	2.82µM
SMILES	SMN2 splice enh	FLuc modulator	Rab9 promoter act	ELG1 genotox	NPC1 promoter act
C/C(=N\OCc1cccc(C(=O)O)c1)c1ccc(Cl)cc1	nt	0.095µM	0.089µM	?	?
COc1ccc(-n2nc(C(=O)NCC(=O)Nc3cc(OC)c(OC)c(OC)c3)c3ccccc3c2=O)cc1OC	nt	i	i	i	i
COc1cccc(CN2CCN(Cc3cccc4c3OCO4)CC2CCO)c1 (configuration not stated)	nt	2.39µM	0.0891µM	?	0.398µM
O=C(Nc1ccccc1)c1ccccc1O	i	10.7µM	i	?	i
COc1cc(OC)cc(C(=O)NC(=S)Nc2nc(-c3cc4ccccc4o3)cs2)c1	nt	i	i	i	i
COc1ccc(-c2csc(NC(=O)C3CCCO3)n2)cc1 (configuration not stated)	i	21µM	4µM	?	?
O=C(CSc1nnc(NC(=O)c2cccc(Cl)c2)s1)NCC1CCCO1 (configuration not stated)	nt	6.7µM	i	?	i
Fc1cccc(Cl)c1/C=C/c1cnc2ccccc2n1	nt	0.13µM	4µM	0.52µM	?
CCOC(=O)C1=C(C)N(C)C(C)=C(C(=O)OCC)C1c1cccnc1	i	i	i	i	i
